Source: PubChem BioAssay (several laboratories)
Only a selection was taken, and hits are over-represented in it overall.
ERp5 block: inhibitors of ERp5-driven insulin aggregation, primary screen, biochemical, turbidity, absorbance 650 nm, single point; Protein disulfide-isomerase A6 (Homo sapiens), Q15084; 90 min; inhibition, % at 9.99 µM; 350,000 compounds, 0.05% hits;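 active = mean replicate inhibition above about 25%, with every replicate also reaching it, limit read from the data, passing the limit was not always enough; inconclusive = only one of those two criteria met; inactive = neither criterion met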
Target sequence (Q15084 whole entry, looked up): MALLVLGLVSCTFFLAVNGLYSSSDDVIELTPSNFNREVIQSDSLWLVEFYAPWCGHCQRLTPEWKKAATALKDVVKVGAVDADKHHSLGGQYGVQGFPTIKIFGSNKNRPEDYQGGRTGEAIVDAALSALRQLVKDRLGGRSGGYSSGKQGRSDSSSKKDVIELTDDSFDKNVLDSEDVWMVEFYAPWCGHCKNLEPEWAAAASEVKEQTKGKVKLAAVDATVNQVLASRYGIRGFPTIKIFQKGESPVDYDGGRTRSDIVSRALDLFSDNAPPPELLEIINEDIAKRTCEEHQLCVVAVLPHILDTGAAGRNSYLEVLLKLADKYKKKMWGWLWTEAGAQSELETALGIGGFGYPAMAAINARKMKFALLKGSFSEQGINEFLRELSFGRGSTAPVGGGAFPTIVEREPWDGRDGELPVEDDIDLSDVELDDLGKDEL
ALR inh: inhibitors of human ALR sulfhydryl oxidase, primary screen, biochemical, H2O2 detection, HRP-luminol luminescence, single point; FAD-linked sulfhydryl oxidase ALR (Homo sapiens), P55789; purified ALR, DTT oxidation; inhibition, % (concentration not given with the values); 290,000 compounds, 3.8% hits;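 active = mean replicate inhibition above about 79%, with every replicate also reaching it, limit read from the data; inconclusive = only one of the two criteria met; inactive = mean below limit and not every replicate reaching it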
Target sequence (P55789 whole entry, looked up): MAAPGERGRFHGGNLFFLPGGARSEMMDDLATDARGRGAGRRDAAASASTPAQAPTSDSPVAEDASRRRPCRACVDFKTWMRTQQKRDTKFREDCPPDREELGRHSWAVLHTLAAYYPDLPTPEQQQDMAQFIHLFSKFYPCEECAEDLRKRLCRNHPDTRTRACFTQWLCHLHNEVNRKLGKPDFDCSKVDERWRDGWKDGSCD
CendR NRP1 mod: modulators of CendR peptide binding to NRP-1, primary screen, biochemical, fluorescence polarization, uHTS; Neuropilin-1 (Homo sapiens), O14786; FAM-RPARPAR peptide binding to NRP-1; inhibition, % at 25 µM; 360,000 compounds, 0.85% hits; AID 602438, 2012;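 active = inhibition or corrected inhibition above about 18%, plus a signal ratio from 0.5 to 1.5, limit read from the data, passing the limit was not always enough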
PglD DTNB: C. jejuni PglD acetyltransferase inhibitors, primary screen, biochemical, DTNB colorimetric, single point. purified PglD enzyme, DTNB colorimetric CoA detection. 360,000 compounds, 0.098% hits. inhibition, % at 12.5 µM. UDP-N-acetylbacillosamine N-acetyltransferase PglD (Campylobacter jejuni); in the data active = inhibition above about 16%, passing the limit was not always enough; inconclusive = no clear call, values can overlap the other calls
PDI turbidity: inhibitors of human PDI, primary screen, biochemical, turbidity, single point, plate reader. PDI insulin aggregation turbidity, A650, 90 min. inhibition, % at 10 µM. 350,000 compounds, 0.052% hits. AID 588391, 2011;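 active = mean inhibition across replicates of 30% or more, whatever share of single replicates reach that level; inconclusive = mean inhibition below 30% while every single replicate reaches 30%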
ARNT TACC3 PPI: disruptors of ARNT/TACC3 protein interaction, primary screen, biochemical, AlphaScreen, single concentration. inhibition, % at 9.99 µM. Transforming acidic coiled-coil-containing protein 3 (Homo sapiens), Q9Y6A5. 390,000 compounds, 0.66% hits. AID 623870, 2012. AlphaScreen His-ARNT PAS-B/GST-TACC3 binding, luminescence; TACC3 fragment carries E629A point mutation;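 active = mean inhibition of replicates at least 50% and at least half of replicates each reaching 50%; inconclusive = half or more replicates reach 50% but mean below 50%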;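 also: 0% = complete ARNT plus TACC3 wells and 100% = ARNT alone without TACC3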
Active calls of the source: *; ? = inconclusive; · = no result shown.

SMILES	ERp5 block	ALR inh	CendR NRP1 mod	PglD DTNB	PDI turbidity	ARNT TACC3 PPI
COc1cc(OC)cc(C(=O)Nc2ccc(S(=O)(=O)Nc3cc(C)nc(C)n3)cc2)c1	·	85.2*	·	·	·	·
N#CCC(=O)Nc1ccc(C(=O)OCC(=O)NC(=O)NCc2ccco2)cc1	-11.1	97.9*	-105.1	6.1	-4.4	1.3
Nc1ccc([N+](=O)[O-])cc1C(=O)NNC(=O)c1ccco1	6.0	3.0	-2.2	0.4	16.0	1.1
CC1=NN(C(N)=S)C(=O)C1N=Nc1ccccc1O (stereo unspecified)	-16.1	18.4	-0.3	-0.1	-4.1	75.9*
C[C@H]1CN([C@@H](C)CO)C(=O)Cc2cc(NC(=O)CCCCCC(=O)Nc3ccccc3N)ccc2O[C@H]1CN(C)Cc1ccncc1	0.9	·	·	-0.2	·	20.6
O=C(c1cccc(F)c1)N1CC2(C1)[C@H](c1ccccc1)[C@@H](CO)N2C(=O)C1CCC1	-4.6	·	·	·	·	·
COc1ccccc1-c1cc(C2CC2)nc(N)c1C#N	·	-3.3	1.1	0.1	-6.6	-10.8
O=C(N/N=C/c1ccccc1O)C(=O)Nc1ccccn1	-7.0	2.8	10.5	·	-6.4	47.7*
COc1ccccc1N(C)S(=O)(=O)c1ccc(C(=O)NCC(C)C)cc1	·	-2.4	6.4	1.6	0.0	5.7
CC1CC(c2ccccc2)n2nc(NC(=O)c3ccco3)nc2N1 (stereo unspecified)	·	21.4	0.7	0.0	2.1	31.1
Oc1oc(-c2ccco2)nc1C=Nc1ccccc1	5.1	65.5	-14.9	-7.3	7.5	14.7
CC(Nc1ccc(S(=O)(=O)N2CCN(C)CC2)cc1[N+](=O)[O-])c1ccccc1 (stereo unspecified)	-7.0	·	-14.6	1.7	3.6	12.7
CNC(=S)NCCc1c[nH]c2ccc(OC)cc12	-5.5	98.8*	-2.9	4.4	-3.8	4.3
NS(=O)(=O)c1ccc(CCNC(=O)CSc2ccc3ccccc3c2)cc1	-12.4	99.3*	-4.1	·	-6.4	-4.2
CCOC(=O)N1CCC(NC(=O)CS(=O)Cc2nc(-c3ccc(OC)c(OC)c3)oc2C)CC1 (stereo unspecified)	·	99.7*	-3.8	6.9	-10.9	-4.0
CC(=O)OCCNc1cc(Sc2nc3ccccc3[nH]2)c2nonc2c1[N+](=O)[O-]	·	95.8*	1.9	·	4.6	17.4
O=C(NC(=S)N1CCN(c2ccc([N+](=O)[O-])cc2)CC1)c1ccccc1	6.3	-2.7	-7.2	·	6.4	10.0
NNS(=O)(=O)c1ccc2c(c1)Cc1cc(S(=O)(=O)NN)ccc1-2	0.5	98.8*	-0.8	-4.8	-2.4	5.9
COc1ccc(N2CCN(c3ccc(NC(=O)/C=C\C(=O)O)cc3)CC2)cc1	2.1	83.2*	-1.9	0.7	-0.9	-9.5
COc1ccc2c3c([nH]c2c1)[C@@H](CO)N(Cc1ccccc1F)CC31CN(C(=O)C2CCCC2)C1	-3.5	·	·	·	·	·
O=C(O)CCc1[nH]c2ccccc2c1Sc1ccccc1	-2.2	99.4*	0.1	6.2	-2.0	-7.5
C[C@@H]1CCCCO[C@H](CN(C)C(=O)C2CCCCC2)[C@H](C)CN([C@@H](C)CO)C(=O)c2cc(NS(C)(=O)=O)ccc2O1	-13.0	·	·	6.9	·	0.8
Cc1ccccc1-c1nc(CS(=O)(=O)CC(=O)NCc2ccc3c(c2)OCO3)c(C)o1	9.1	-0.5	-4.9	1.1	·	-4.8
Cc1cc(C)n(-c2nnc(NCc3ccc(Cl)cc3)nn2)n1	?	-57.4	30.0*	·	18.1	-4.6
Cc1c(NC(=O)CSc2nc3ccccc3s2)c(=O)n(-c2ccccc2)n1C	·	98.9*	-1.1	·	2.9	-6.4
SMILES	ERp5 block	ALR inh	CendR NRP1 mod	PglD DTNB	PDI turbidity	ARNT TACC3 PPI
C[C@@H](NC(=O)c1ncn(Cc2ccccc2)c1C(=O)N[C@H](C)c1ccccc1)c1ccccc1	2.2	-2.1	8.5	3.6	3.4	3.0
O=C1CCCCC1C(Nc1ccc(Br)cc1)c1ccccc1 (stereo unspecified)	·	28.7	-0.5	-0.1	14.5	-1.5
COc1ccccc1C#Cc1cnc2c(c1)C(=O)N([C@@H](C)CO)C[C@@H](C)[C@@H](CN(C)C(=O)CC1CC1)O2	-0.1	·	·	-0.8	·	0.9
CC(C)NC(=O)N(C)C[C@@H]1OCCCC[C@@H](C)Oc2ccc(NS(=O)(=O)c3ccc(F)cc3)cc2C(=O)N([C@@H](C)CO)C[C@@H]1C	2.1	·	·	-2.1	·	3.8
COCC(=O)N(C)C[C@H]1Oc2ncc(C3=CCCC3)cc2C(=O)N([C@@H](C)CO)C[C@@H]1C	0.4	·	·	2.4	·	·
N#Cc1c2n(c3c(=O)n(Cc4ccc(Cl)cc4)cnc13)CCCCC2	·	·	11.2	5.1	-2.2	4.3
COc1ccc(N2CCN(C(=O)NC34CC5CC(CC(C5)C3)C4)CC2)cc1	·	85.4*	9.2	·	11.9	-3.6
CC(C)c1ccc(NC2CCCN(C(=O)CN3C(=O)CSC3=O)C2)cc1 (stereo unspecified)	1.2	97.7*	9.0	0.8	11.8	0.1
COc1ccc(NC(=O)N(C)C[C@@H]2Oc3ccc(NC(=O)Cn4cnnn4)cc3C(=O)N([C@H](C)CO)C[C@H]2C)cc1	-1.7	·	·	-0.9	·	-7.3
COc1ccc(-c2cc(=O)c3c(O)c(OC)c(OC)c(OC)c3o2)cc1	2.6	·	-3.5	·	-5.1	1.4
C[C@@H]1CCCCO[C@H](CN(C)S(=O)(=O)c2ccc(F)cc2)[C@@H](C)CN([C@@H](C)CO)C(=O)c2cc(N(C)C)ccc2O1	-1.1	·	·	-1.0	·	12.0
Cc1occc1-c1nnc(SCC(=O)c2ccc3c(c2)OCCO3)n1CC1CCCO1 (stereo unspecified)	3.4	23.2	-0.3	2.0	9.3	·
FC(F)(F)c1cnc(NNC(=S)Nc2ccccc2Cl)c(Cl)c1	·	96.7*	2.7	-1.2	-8.5	36.9
Cc1ccccc1-c1nc(CS(=O)CC(=O)NCCN2CCN(Cc3ccccc3)CC2)c(C)o1 (stereo unspecified)	·	98.7*	-5.7	1.7	-0.2	5.8
Cc1ccc(NC(=O)COC(=O)CCc2c(C)nc3ncnn3c2C)cc1C	-7.9	-4.0	24.5*	-1.9	-92.3	-6.4
CCC(CC)N1CCN(CC2CC=CCC2)CC1 (stereo unspecified)	2.8	6.9	23.3*	·	8.2	-4.8
Cc1ccccc1-c1cnc2c(c1)C(=O)N([C@@H](C)CO)C[C@@H](C)[C@H](CN(C)C(=O)c1ccc(F)cc1)O2	-3.4	·	·	2.7	·	-3.3
CC1CC1C(=O)Nc1nc(-c2ccccn2)cs1 (stereo unspecified)	·	-5.1	10.2	-5.0	1.2	61.7*
Oc1ccc(CNc2ccccc2)c2cccnc12	·	-4.9	-7.0	2.8	1.3	48.2*
Cc1cc(S(=O)(=O)N2CCN(c3ccccc3O)CC2)c(C)s1	-7.3	98.1*	-1.4	2.8	·	2.5
